Assay outcomes (PubChem BioAssay)
Rows were chosen to be rich in hits. Some 3.2% of all compounds tested hit in one or more screens of this group.
BRCT inh red: qHTS Assay for Inhibitors of BRCT-Phosphoprotein Interaction (Red Fluorophore) | Breast cancer type 1 susceptibility protein (Homo sapiens), P38398 | BRCT-phosphopeptide binding, red fluorescence polarization | Potency, µM (top dose mostly 76.9 µM), without a hit: at the highest dose activity change, negative = inhibition, most hits filed as inhibitors | 0.03% of 75,000 active | AID 892, 2007; note: % is set by controls: 0 for no effect and ±100 for the full control effect
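Fluorescence polarization: 100 nM His-tagged BRCA1 BRCT with 100 nM TAMRA-labelled phospho-BACH1 decapeptide, phosphate buffer pH 7.3 with 150 mM NaCl, DTT, 0.01% Tween 20; 12 min RT. Binding inhibition seen as FP decrease.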
TSHR ag: qHTS Assay for Agonists of the Thyroid Stimulating Hormone Receptor; Potency, µM (highest dose often 57.1 µM), inactives show at the highest dose activation, most hits filed as activators; 0.48% of 73,000 active; Thyrotropin receptor (Homo sapiens), P16473; HEK293-CNG-TSHR cells (CNG channel as cAMP sensor), membrane potential dye, cAMP; active = well fitted activation curve with a large enough effect in the main read-out, with a control signal flat, not every such curve was filed as active; inconclusive = small, poorly fitted or top-dose-only effect, or a change in a side signal; inactive = no such curve, though single readings can be large or run the other way; % of control where 0% means no effect;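 note: the control signal comes from parental cells without the receptor; potency is the fitted concentration of half-maximal effect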
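HEK 293 cells stably expressing TSHR and a cAMP-gated CNG channel; parental CNG-only cells as counterscreen. Cells preloaded 60 min with membrane potential dye plus 100 uM RO 20-1724, then compound 30 min; fluorescence read at 590 nm.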
DNA Pol III inh: qHTS Assay for Inhibitors of DNA Polymerase III Holoenzyme System; AID 603, 2007; reconstituted DNA polymerase III holoenzyme replication, biochemical; 0.25% of 71,000 active; Potency, µM (series often up to 57.1 µM), for the others: top-dose activity change, negative = inhibition; note: potency is the fitted concentration of half-maximal effect; % is set by controls: 0 for no effect and ±100 for the full control effect
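Reconstituted *E. coli* holoenzyme (0.35 nM Pol III, 1 nM beta, 154 nM SSB, 2 nM primase) was preincubated with compound for 15 min at RT. Synthesis on 1.4 nM ssM13Gori ran 35 min, then was stopped with PicoGreen/EDTA and read as dsDNA fluorescence.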
BRCT PPI green: qHTS Assay for Inhibitors of BRCT-Phosphoprotein Interaction (Green Fluorophore) | Breast cancer type 1 susceptibility protein (Homo sapiens), P38398 | BRCA1 BRCT-phosphopeptide binding, green fluorescence polarization | Potency, µM (top dose mostly 76.9 µM), for inactives: top-dose activity change, negative = inhibition, most hits filed as inhibitors | 0.05% of 75,000 active | AID 875, 2007;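 note: potency is the fitted concentration of half-maximal effect; plate controls were peptide without protein for full effect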
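Fluorescence polarization: His-tagged BRCT (~35 kDa BRCA1 C-terminus, 250 nM) bound to 100 nM fluorescein-labeled phosphorylated 10-aa BACH1 peptide, pH 7.3 phosphate buffer with DTT and Tween 20. Compounds incubated 12 min at room temperature; inhibition read as lowered polarization.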
TsaE inh: qHTS Assay for Inhibitors of YjeE; purified YjeE enzyme, qHTS inhibition assay; Potency, µM; tRNA threonylcarbamoyladenosine biosynthesis protein TsaE (Escherichia coli (strain …; 0.05% of 71,000 active
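Fluorescence polarization of a BODIPY Texas Red–ADP probe (2 uM) bound to purified YjeE (10 uM) was read after 15 min room-temperature incubation with compounds. Loss of polarization marks inhibitors; ADP serves as titrated control.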
HEK293 cAMP cs: qHTS Assay for Agonists of the Thyroid Stimulating Hormone Receptor: Activators of Intracellular cAMP Concentrations in Parental HEK 293 | 2.5% of 73,000 active | Potency, µM (titrated, usually from 57.1 µM), for inactives: top-dose activation, most hits filed as activators | parental HEK293 CNG cAMP sensor, membrane potential fluorescence | AID 938, 2007; note: potency is the fitted concentration of half-maximal effect; % of control where 0% means no effect; nearly all actives have a fitted effect of over 55% in size
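Parental HEK 293 cells stably expressing a modified CNG channel (no TSHR) report cAMP rise as membrane depolarization. Membrane potential dye with 100 uM RO 20-1724 was loaded for 60 min at room temperature, then compound added for 30 min; fluorescence read at 590 nm.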
An asterisk follows results filed as active; i = inactive; ? = inconclusive; . = not tested or not shown; ! = repeats disagree; [ ] = remark or other dose. Unless noted, calls come from the whole dose curve; as a rule, active = well fitted curve in the direction sought with a large enough effect; inconclusive = small, poorly fitted or top-dose-only effect, or another doubt; inactive = no such curve, though single readings can be large; an effect the other way counts as inactive or inconclusive.

SMILES	BRCT inh red	TSHR ag	DNA Pol III inh	BRCT PPI green	TsaE inh	HEK293 cAMP cs
CC1(C(=O)NCC2CC2)C=CC2(CCCCC2)N1C(=O)c1ccccc1 (configuration not stated)	0%	?	3%	-2%	i	10µM*
O=C1[C@H]2[C@H]3[C@H](O)[C@H](O)C/C(=N/OC[C@@H](O)COCc4ccco4)[C@H]3CC[C@@H]2C(=O)N1Cc1ccccc1	1%[15.4 µM]	1%[11.4 µM]	.	-2%[15.4 µM]	.	-1%[11.4 µM]
Cc1ccc(-n2ncc3c(NCCCn4ccnc4)ncnc32)c(C)c1	-1%	?	-6%	7%	i	1.6µM*
C(=C\c1ccccc1)/CSc1nnc(-c2cnccn2)n1Cc1ccco1	-1%	?	4%	5%	i	13µM*
CC1(C)Cc2ccccc2C(=O)N1	1%	1%	0%	-1%	i	6%
CCOC(=O)N1CCN(C(=O)c2cnn3ccccc23)CC1	1%	1%	-1%	0%	32µM*	10%
OC[C@@H]1O[C@@H](n2cnc3c(N[C@@H]4C[C@@H]5CC[C@H]4C5)ncnc32)[C@@H](O)[C@H]1O	-1%	-6%	-6%	-3%	i	18%
CCOc1ccc(-c2nnc3sc(COc4ccc(Cl)cc4)nn23)cc1	-1%	?	1%	-3%	i	25µM*
CC(C)(C)NC(=O)C(c1ccncc1)N(Cc1cccs1)C(=O)Cn1nnc(-c2cccs2)n1 (configuration not stated)	-1%	?	-3%	2%	i	20µM*
O=C1c2ccccc2NC2CCCCC12 (configuration not stated)	1%	?	-7%	0%	i	5µM*
COC(=O)[C@@]1(Cc2ccc(F)cc2)[C@H]2c3cc(C(=O)N(C)C)n(Cc4ccsc4Br)c3C[C@H]2CN1C(=O)c1ccccc1	-2%	?	0%	0%	i	4µM*
O=C(Nc1ccc(N2CCOCC2)c(Cl)c1)c1ccco1	-1%	0%	-8%	0%	i	2%
CC(C)C(=O)Cc1ccc2ccccc2n1	0%[15.4 µM]	1%[11.4 µM]	2%[11.4 µM]	1%[15.4 µM]	i	0%[11.4 µM]
Cc1ccc(-c2nnc(CSc3nnc(COc4ccccc4)n3-c3ccccc3)o2)cc1	0%	?	-5%	0%	i	25µM*
CC(=O)c1ccc(-n2nnnc2SCC(=O)N2CCc3ccccc3C2)cc1	-1%	14%	-7%	0%	i	14%
Cc1nnc(NC(=O)CSc2cn(CCNC(=O)c3ccccc3)c3ccccc23)s1	-1%	-4%	-5%	-4%	i	11%
CCCC[C@H]1C[C@@H]1[C@@H]1N(P(=O)(c2ccccc2)c2ccccc2)C[C@@](O)(c2ccccc2)CC12CC2	-2%	1%	-4%	-4%	i	20%
CN(Cc1ccccc1)Cc1nc2c(c(=O)n(C)c(=O)n2C)n1CCc1ccccc1	0%	?	-7%	0%	i	13µM*
CC(=O)NCCNc1ncncc1-c1ccccc1CN(C)C	-1%	26%	-2%	-1%	i	-2%
CC1CCN(C(=O)C2Cc3ccccc3CN2S(=O)(=O)c2ccc(F)cc2)CC1 (configuration not stated)	-1%	?	-2%	0%	i	20µM*
CCCCCCN(C(=O)CCCCCN1C(=O)NC(C2CC2)C(C(=O)OCc2ccccc2)=C1C)C(C(=O)NCCCC)c1ccc(OCC(=O)OC)c(C(=O)OC)c1 (configuration not stated)	-2%	8%	2%	0%	i	18%
COc1cccc2cc(-c3nnc(SCC(=O)Nc4cc(C(F)(F)F)ccc4Cl)n3N)oc12	1%	?	-1%	-1%	i	25µM*
c1ccc2c3c([nH]c2c1)[C@@H]1[C@H]2CC[C@H]([C@H]4CCCN[C@H]42)N1CC3	1%[34.4 µM]	4%[25.6 µM]	-6%[25.6 µM]	-1%[34.4 µM]	i	-6%[25.6 µM]
